# High-throughput results (PubChem BioAssay)
# FLuc modulator: counter-screen for miR-21 project: firefly luciferase inhibitors or activators; P08659; purified FLuc, Km substrates, luminescence inhibition; Potency, µM (top dose mostly 57.5 µM), inactives show top-dose activity change, negative = inhibition, actives largely listed as inhibitors; 360,000 tested, 6.9% active;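 further: plate controls were vehicle for no effect and reference inhibitor for full effect; nearly all actives have a fitted effect of over 55% in size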
# Target sequence (P08659 whole entry, looked up): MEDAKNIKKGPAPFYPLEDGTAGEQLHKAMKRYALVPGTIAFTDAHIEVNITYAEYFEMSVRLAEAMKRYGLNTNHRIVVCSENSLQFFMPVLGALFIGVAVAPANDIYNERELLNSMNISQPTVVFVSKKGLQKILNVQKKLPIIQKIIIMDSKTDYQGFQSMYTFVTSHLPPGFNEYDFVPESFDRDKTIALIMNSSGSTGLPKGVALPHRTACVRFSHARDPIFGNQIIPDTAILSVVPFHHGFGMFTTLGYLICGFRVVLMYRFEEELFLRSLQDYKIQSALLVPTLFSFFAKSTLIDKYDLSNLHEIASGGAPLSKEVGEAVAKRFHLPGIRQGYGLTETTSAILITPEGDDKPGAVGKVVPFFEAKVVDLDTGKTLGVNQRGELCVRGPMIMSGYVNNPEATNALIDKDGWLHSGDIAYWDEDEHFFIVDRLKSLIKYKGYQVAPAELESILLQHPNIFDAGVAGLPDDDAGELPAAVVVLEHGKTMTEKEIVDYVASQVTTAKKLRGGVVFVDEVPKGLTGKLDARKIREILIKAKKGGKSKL
#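 Purified P. pyralis luciferase, 10 nM final, with Km-level 10 uM D-luciferin and 10 uM ATP in 50 mM Tris acetate pH 7.5, 10 mM Mg acetate, 0.01% Tween-20, 0.05% BSA; 6-point qHTS titration about 60 µM downward; luminescence read.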
# Rab9 promoter act: activators of Rab9 promoter | Huh7 Rab9 promoter-luciferase reporter, luminescence, 24 h | AID 485297 | Potency, µM (top dose mostly 9.22 µM), for the others: at the highest dose activation, negative = inhibition, usual class: activators | 320,000 tested, 2.8% active; further: % of control where 0% means no effect; nearly all actives have a fitted effect of over 60% in size
#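 Promoter activation is measured as luciferase luminescence in Huh7 cells stably transfected with a Rab9 promoter–luciferase construct, following 24 h compound exposure at 37 °C and 10 min reagent incubation at ambient temperature.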
# SMN2 splice up: SMN2 splice variant enhancement; HEK293 SMN2-luciferase splicing reporter, luminescence, 30-36 h; Potency, µM (titrated, usually from 46.1 µM), without a hit: at the top dose activity change, positive = activation, actives largely listed as activators; 210,000 tested, 2.8% active; further: % of control where 0% means no effect; nearly all actives have a fitted effect of over 55% in size
#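 HEK293 cells carry an SMN2 […]–luciferase reporter in which exon 7 inclusion puts luciferase in frame. Cells were plated 10-12 h before compound addition, then incubated 30-36 h at 37C. ONE-Glo luminescence was read; sodium butyrate at 4.5 mM final served as control.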
# ELG1 genotoxic: induces genotoxicity in HEK293T cells with luciferase-tagged ELG1 | Potency, µM (highest dose often 46 µM), for the others: at the highest dose activity change, positive = activation, usual class: activators | AID 504466 | HEK293T ELG1-luciferase reporter, luminescence, 16 h | 330,000 tested, 1.3% active; further: % of control where 0% means no effect; nearly all actives have a fitted effect of over 60% in size
#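 Luminescence read-out: rising ELG1-luciferase signal, reflecting elevated ELG1 protein under genetic stress, flags genotoxic compounds. Cells were treated for 16 hr at 37 °C before ONE-Glo detection.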
# Luc counter: counter-screen: inhibitors of Kinase-Glo firefly luciferase | Kinase-Glo luciferase, ATP luminescence, 8 min | Potency, µM (highest dose often 38.3 µM), for inactives: at the highest dose activity change, negative = inhibition, usual class: inhibitors | 200,000 tested, 0.28% active; further: on the % scale 0 is the no-effect control and ±100 the full control effect; nearly all actives have a fitted effect of over 60% in size
#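 Inhibition of Kinase-Glo luciferase light generation was assessed at 10 uM ATP in pH 7.2 imidazole buffer, with luminescence measured after eight minutes at ambient temperature.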
# NPC1 promoter act: activators of NPC1 promoter; Potency, µM (titrated, usually from 9.22 µM), without a hit: top-dose activation, usual class: activators; Huh7 NPC1 promoter luciferase reporter, 24 h; AID 485313; 320,000 tested, 2.4% active; further: % of control where 0% means no effect; nearly all actives have a fitted effect of over 60% in size
#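 Luciferase expression driven by the NPC1 promoter was measured in stably transfected Huh7 cells after a 24 h compound incubation, using a luciferase reagent and a luminescence read.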
# * = called active by the depositor; u = inconclusive; x = no result shown; [ ] = another dose, or the depositor's remark. This is a sample that favours compounds with a hit; in the whole collection about 7.3% have one here. The call rests on the fitted dose curve; in most records, active means well fitted curve in the direction sought with a large enough effect; inconclusive means small, poorly fitted or top-dose-only effect, or another doubt; inactive means no such curve, though single readings can be large; an effect the other way counts as inactive or inconclusive. Potency means the concentration at half of the fitted maximal effect.
SMILES,FLuc modulator,Rab9 promoter act,SMN2 splice up,ELG1 genotoxic,Luc counter,NPC1 promoter act
CCOc1ccc(CCNC(=O)c2ccc(CSCc3ccccc3C)o2)cc1OCC,-12%,x,x,x,x,x
N#C/C(=C\c1ccc2c(c1)OCCO2)C(=O)Nc1ccc(C(=O)O)cc1,0.34µM*,15%[1.84 µM],x,u,x,21%
O=C(Nc1ccccc1-c1nc2ccccc2s1)c1ccc(F)cc1,-1%,x,-18%,x,x,x
COC(=O)c1c(NC(=O)Cc2cccs2)sc2c1CCC(C)C2 (stereo unspecified),17µM*,u,-1%,9%,5%,21%
CC1(c2ccc([N+](=O)[O-])cc2)Nc2ccccc2S1 (stereo unspecified),21µM*,u,x,u,x,u
O=C(CSc1nnc(NC(=O)c2ccccc2)s1)NC1CCCC1,2.7µM*,u,x,9%,x,u
Cn1ccsc1=NC(=O)c1ccc(Cl)cc1,17µM*,u,14µM*,u,-4%,u
O=C(CSc1nnnn1C1CCCC1)Nc1cccc(NC(=O)c2ccco2)c1,u,-1%,-1%,1%,-6%,-1%
Cc1ccc(N=Cc2ccc(N(C)C)cc2)cc1,u,-2%,-7%,0%,-2%,1%
O=C(O)C(=Cc1ccc(-c2ccccc2)cc1)C(=O)O,x,x,-10%[9.22 µM],x,-6%[7.66 µM],x
Clc1ccc(COn2c(-c3ccc(Cl)cc3)nc3ccccc32)cc1,u,4%,-24%,-2%,-6%,-4%
CC(NC(=O)/C=C/c1ccco1)c1nc2ccccc2n1Cc1c(Cl)cccc1Cl (stereo unspecified),2%,14%,-3%,-1%,-1%,7%
Cc1cc(=O)[nH]c(N/N=C/c2c(C)nn(-c3ccc(F)cc3)c2Cl)n1,-1%,-2%,-31%,-10%,-2%,-9%
Cc1ccccc1CNCCCSc1nnnn1-c1ccccc1,0%,x,x,x,x,x
COc1ccccc1N1CCN(C(=O)Cn2ncc3c(=O)oc4ccccc4c32)CC1,-2%,x,5%,x,x,x
C[N+](C)(C)CCN[N@@+]1(C)CCCc2ccccc21,x,x,0%[9.22 µM],x,-6%[7.66 µM],x
Cc1cc(C)c(NC(=O)CSc2nccn2Cc2ccco2)c(C)c1,17µM*,x,x,x,x,x
CCc1ccc(NC(=O)Nc2ccccc2OCc2cc(=O)n3ccccc3n2)cc1,0.21µM*,x,x,x,x,x
Cc1ccccc1Cn1ccc(NC(=O)c2nn3cccnc3c2Cl)n1,17µM*,27%,-10%,5%,1%,12%
Cc1ccc(OCc2cc(C(=O)N3CCCCCCC3)no2)cc1C,u,u,x,22%,x,u
O=c1c2c3c(sc2nc2n1CCCC2)CCCCC3,24µM*,11%,3%,u,-6%,16%
COc1ccccc1OCC(=O)N/N=C/c1cccc2cccnc12,-18%,-5%,x,-1%,x,-3%
COc1ccc(-c2nc(C)c(C(C)=O)n2O)cc1[N+](=O)[O-],17µM*,13%,24%,1%,u,4%
COc1ccc(-c2nc3cnc(OC)nc3n(C3CC3)c2=O)cc1,x,x,-12%,x,-7%,x
O=C(Nc1ccc2c(c1)OCCO2)c1c(F)c(F)c(F)c(F)c1F,2%,5%,-4%,1%,-6%,-1%
SMILES,FLuc modulator,Rab9 promoter act,SMN2 splice up,ELG1 genotoxic,Luc counter,NPC1 promoter act
Cc1nc(SCc2ccc(OCCC(C)C)cc2)n[nH]1,21µM*,u,u,u,2%,u
O=C(c1ccc(-c2nnc(-c3ccccc3)o2)cc1)N1CCCCCC1,4.8µM*,0.56µM*,x,u,x,1.4µM*
CCN(CC)S(=O)(=O)c1ccc(C(=O)Nc2nc3ccc(Cl)cc3s2)cc1,0%,x,x,x,x,x
Cn1c(SCc2ccc(C(F)(F)F)cc2)nc2c([nH]c3ccccc32)c1=O,1%,x,x,x,x,x
Cc1cc(C)c(S(=O)(=O)Nc2cc(Cl)c3oc4c(c3c2)C(=O)CCC4)cc1C,-7%,x,3%,x,x,x
NC(=O)c1ccc(NC(=O)c2cnc3ccccc3n2)cc1,u,2.5µM*,x,u,x,u
O=C(Nc1nc(COc2ccccc2)cs1)C1CCC1,12µM*,u,13%,u,4%,u
CCOC(=O)C1=C(C)NC(C)=C(C(=O)OCC)C1c1c(F)c(F)c(F)c(F)c1F,x,-31%[46.1 µM],x,x,x,-27%[46.1 µM]
Cc1cc2ncc(-c3cccs3)nc2cc1C,0.34µM*,4µM*,x,u,x,0.89µM*
NS(=O)(=O)c1ccc(-c2ccc(/C=N/NC(=O)c3ccccc3O)o2)cc1,6.7µM*,-3%,x,-4%,x,-2%
C=CCNC(=O)c1ccc2c3n(nc2c1)-c1ccccc1CO3,0.67µM*,u,x,u,x,0.45µM*
Cc1ccc(Cl)cc1Nc1nc(-c2cccnc2)cs1,u,17%,x,-3%,x,3%
O=C(Nc1ccc2c(c1)CCC2)c1cccc(F)c1,5.4µM*,1.4µM*,11µM*,8.2µM*,-22%,3.2µM*
O=C(O)COc1ccc(OCCNC[C@H](O)COc2ccccc2)cc1,x,x,2%,x,x,x
COc1ccccc1C(=O)NNC(=O)c1ccc2ccccc2c1,12µM*,5%,x,9%,x,1%
Cc1cccc(-n2ncc3c(N4CCOCC4)ncnc32)c1,0.54µM*,0.35µM*,-68%,u,u,0.35µM*
COc1cc(NC(=O)c2cc3cc4ccc(C)cc4nc3o2)cc(OC)c1OC,-5%,x,-25%,x,x,x
Cc1cc2nc(N3CCN(C(=O)c4cccs4)CC3)sc2cc1C,u,2.8µM*,x,10%,x,4µM*
CC(C)c1ccc(/C=N/NC(=O)c2ccccn2)cc1,0.38µM*,0.32µM*,x,u,x,0.14µM*
CCn1cc2nc(SCC(=O)Nc3ccccc3F)n(Cc3ccc(C)cc3)c(=O)c2n1,-18%,x,x,x,x,x
CCC1CN(C(=O)N2CCC(C(=O)NCCc3ccc(OC)cc3OC)CC2)c2cc(C)ccc2O1 (stereo unspecified),-11%,x,x,x,x,x
COc1ccc2oc(-c3ccc(C)c(NC(=O)c4ccc5c(c4)OCCO5)c3)nc2c1,u,x,29%,x,x,x
CN(C)/N=C/C=C1\CCC/C(=C\c2ccc(F)c(F)c2)C1=O,21µM*,17%,-100%,11%,1%,7%
CCc1ccc(NC(=O)CSc2ccc(-c3sc(-c4ccccc4)nc3C)nn2)cc1,-3%,x,x,x,x,x
